Screening data deposited in PubChem BioAssay by National Center for Advancing Translational Sciences (NCATS).
An excerpt weighted towards active compounds, which were near 19% of everything screened.
MARV entry inh: inhibitors of Marburg virus binding or cell entry; Potency, µM (highest dose often 37.8 µM), inactives show at the highest dose activity change, negative = inhibition, most hits filed as inhibitors; Marburg virus pseudotyped entry inhibition, cell reporter; hit rate 1.8% among 300,000; AID 540276; calls by dose curve; tested in HEK293 cells; also: potency is read from the fitted curve at half-maximal effect; % is scaled to controls: 0 for no effect and ±100 for the full control effect
Shiga toxin inh: Shiga toxin inhibition | Vero cells, Shiga toxin protein synthesis inhibition reporter | hit rate 9.2% among 290,000 | inhibition, % at 38.7 µM; in the data active = inhibition mostly above about 28%, no sharp cut-off; inactive = mostly below about 43%; also: 0% is about no effect
LASV entry inh: blocks Lassa virus binding to or entry into cells; Lassa virus pseudotype entry inhibition, cell reporter; AID 540256; Potency, µM (highest dose often 37.9 µM), for inactives: top-dose activity change, negative = inhibition, usual class: inhibitors; hit rate 1.2% among 300,000; calls by dose curve; tested in HEK293 cells; also: potency is read from the fitted curve at half-maximal effect; % is scaled to controls: 0 for no effect and ±100 for the full control effect; nearly all actives have a fitted effect of over 50% in size
CHX counter: affects cycloheximide protein synthesis inhibition readout, counter-screen | cell reporter, cycloheximide protein synthesis inhibition counterscreen | max response, % | hit rate 12% among 300,000; in the data active = max response mostly above about 13%, no sharp cut-off; inactive = mostly below about 14%; also: read at 38.3 µM for the half of the compounds with a filed dose; 0% is about no effect
Pf growth 96h: inhibits malaria parasite growth, 96 h. P. falciparum luciferase reporter growth, 96 h. Potency, µM (top dose mostly 28.7 µM), for inactives: at the top dose activity change, negative = inhibition, hits mostly inhibitors. hit rate 6.9% among 320,000. AID 504834; also: potency is read from the fitted curve at half-maximal effect; % is scaled to controls: 0 for no effect and ±100 for the full control effect
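Erythrocytes infected with luciferase-expressing P. falciparum were dispensed at 2% hematocrit and 0.05% parasitemia (final), then incubated with compounds 96 hours at 37 C in 5% CO2. Luminescence after detection reagent addition reported growth.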
Pf growth 48h: inhibits P. falciparum growth in the first generation, 48 h | Potency, µM (highest dose often 28.7 µM), inactives show at the top dose activity change, negative = inhibition, hits mostly inhibitors | hit rate 5.9% among 310,000 | P. falciparum luciferase growth in erythrocytes, 48 h; also: potency is read from the fitted curve at half-maximal effect; % is scaled to controls: 0 for no effect and ±100 for the full control effect
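Compounds are pin-transferred into medium, infected erythrocytes (2% hematocrit, 0.1% parasitemia final) are added, and plates sit one parasite generation at 37 C in 5% CO2. Detection reagent is then added and luminescence measured.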
* = called active by the depositor; [ ] = dose if it differs, or a comment. Unless noted, calls follow the shape of the dose curve; as a rule, active = well fitted inhibition curve with a large enough effect; inconclusive = small, poorly fitted or top-dose-only effect, or another doubt; inactive = no such curve, though single readings can be large or run the other way.

CCC(=O)N1c2ccc(S(=O)(=O)N3CCCCC3)cc2CC1C (configuration not stated) was read as Shiga toxin inh 6, CHX counter 3, Pf growth 96h inconclusive and Pf growth 48h -4%.
Screening Cc1ccc(C(=O)Nc2cc3c(cc2N2CCCCC2)n(C)c(=O)n3C)cc1 returned Shiga toxin inh 32, CHX counter 1, Pf growth 96h 25% and Pf growth 48h -10%.
COc1ccc(NC(=O)c2ccc(-c3ccc(OC)cc3)s2)cc1 was read as MARV entry inh 16%[46.1 µM], Shiga toxin inh 72*, LASV entry inh 1%[46.1 µM], CHX counter 20, Pf growth 96h inconclusive and Pf growth 48h 26%.
Screening O=C(CC1C(=O)N(c2ccccc2)C(=S)N1c1ccccc1)c1ccc(Br)cc1 (configuration not stated) returned MARV entry inh inconclusive, Shiga toxin inh 13, LASV entry inh 7%, CHX counter 0, Pf growth 96h -20% and Pf growth 48h 6%.
Screening Cc1ccc(SCC(Cc2ccccc2)N2CCN(CCc3ccccc3)CCC2=O)cc1 (configuration not stated) returned Shiga toxin inh -10 and CHX counter -2.
For O=C(NCc1ccccc1)c1noc2c1CCCC2 the results were MARV entry inh -13%, Shiga toxin inh 34, LASV entry inh 7%, CHX counter 44*, Pf growth 96h 6% and Pf growth 48h 44%.
For CCC(Sc1nc(-c2ccccc2)cc(=O)[nH]1)C(=O)O (configuration not stated) the results were MARV entry inh 4%, Shiga toxin inh -12, LASV entry inh -13%, CHX counter -3, Pf growth 96h 25% and Pf growth 48h 28%.
For CC(=O)C1C(=O)c2c(cccc2[N+](=O)[O-])C1=Nc1ccccc1C (configuration not stated) the results were Shiga toxin inh 26, CHX counter 15 and Pf growth 96h 0.0037µM*.
COc1ccc(CN(C(=O)c2ccc3c(c2)OCCO3)C(C(=O)NC2CCCCC2)c2ccc3ncccc3c2)cc1 (configuration not stated) was read as MARV entry inh -12%, Shiga toxin inh 2, LASV entry inh 6%, CHX counter -4, Pf growth 96h 9.3µM* and Pf growth 48h inconclusive.
NC(N)=NN=C1CCC(c2ccccc2)CC1 (configuration not stated) was read as MARV entry inh 14%[46.1 µM], Shiga toxin inh -5, LASV entry inh -8%[46.1 µM], CHX counter -2, Pf growth 96h 4% and Pf growth 48h 6%.
For O=C(CN(Cc1ccccc1)C1=NCCS1)c1ccccc1 the results were MARV entry inh -16%, Shiga toxin inh -8, LASV entry inh 25%, CHX counter -2, Pf growth 96h 26% and Pf growth 48h 12%.
Cc1ccsc1/C=N/Nc1cccc(C(=O)O)c1 was read as MARV entry inh inconclusive, Shiga toxin inh 118*, LASV entry inh inconclusive, CHX counter 56*, Pf growth 96h inconclusive and Pf growth 48h 342%.
Cc1ccc(C2=Nc3ccccc3N=C(c3ccco3)C2)c(O)c1 was read as MARV entry inh 11%, Shiga toxin inh 48, LASV entry inh 18%, CHX counter 14, Pf growth 96h 68% and Pf growth 48h 8%.
`COc1ccc(C[C@H]2CN3C(=NC[C@@H]3Cc3ccc(O)cc3)N2C[C@H](C)NC(=O)c2ccc(C)c(Br)c2)cc1` gave Shiga toxin inh -5, CHX counter -5, Pf growth 96h 0.83µM* and Pf growth 48h 1.5µM*.
Screening O=C(CCSc1nnc(-c2ccco2)o1)Nc1ccccc1 returned MARV entry inh -19%, Shiga toxin inh 5, LASV entry inh -8%, CHX counter -1 and Pf growth 48h -7%.
COC(=O)C1=C(c2ccc(OC)c(OC)c2)C[C@@H]2CC[C@H]1N2C(=O)N1CCC(O)CC1 was read as Pf growth 96h 31% and Pf growth 48h 40%.
For CCCNC(=O)c1ccccc1NC(=O)C1COc2ccccc2O1 (configuration not stated) the results were MARV entry inh 7%, Shiga toxin inh -15, LASV entry inh inconclusive, CHX counter 22, Pf growth 96h inconclusive and Pf growth 48h inconclusive.
`Cc1sc2ncn(CCn3cnc4sc(C)c(C)c4c3=O)c(=O)c2c1C` gave MARV entry inh inconclusive, Shiga toxin inh -5, LASV entry inh -15%, CHX counter -2, Pf growth 96h 1% and Pf growth 48h -6%.
For COc1ccccc1NC(=S)NCc1cccs1 the results were MARV entry inh 1%, Shiga toxin inh 16, LASV entry inh -1%, CHX counter 0, Pf growth 96h 37% and Pf growth 48h 24%.
For CCOc1ccc(CN2C(=O)c3ccccc3C2=O)cc1C(=O)NC1CC(C)(C)NC(C)(C)C1 the results were Pf growth 96h -9% and Pf growth 48h inconclusive.
Cc1cc(C(=O)COC(=O)c2ccc[nH]c2=O)c(C)n1-c1ccc(Br)cc1 was read as MARV entry inh inconclusive, Shiga toxin inh 27*, LASV entry inh 10%, CHX counter 48*, Pf growth 96h -27% and Pf growth 48h -14%.
Screening O=[N+]([O-])c1cccn2cc(-c3ccc(Br)cc3)nc12 returned MARV entry inh inconclusive, Shiga toxin inh 67*, LASV entry inh 18%, CHX counter 44*, Pf growth 96h 4.7µM* and Pf growth 48h inconclusive.
Screening OCCN1CCN(c2ncnc3c2c(-c2ccccc2)cn3-c2ccc(Br)cc2)CC1 returned MARV entry inh inconclusive, Shiga toxin inh -15, LASV entry inh inconclusive, CHX counter -3, Pf growth 96h -12% and Pf growth 48h inconclusive.
`Cc1ccc(C)c(OCCCCn2ccnc2)c1` gave MARV entry inh 3%, Shiga toxin inh -14, LASV entry inh 2%, CHX counter -3 and Pf growth 96h 13µM*.
CC(=O)c1cc2c(cc1NC(=O)Cn1nc(C)c(C)c(C#N)c1=O)OCO2 was read as MARV entry inh 11%, LASV entry inh -7%, Pf growth 96h 8% and Pf growth 48h inconclusive.
For Nc1cnc(-c2ccccc2)nc1Cl the results were MARV entry inh inconclusive, Shiga toxin inh 13*, LASV entry inh -1%, CHX counter 16, Pf growth 96h 68% and Pf growth 48h 50%.
Screening Cc1ccc(NC(=O)/C(C#N)=C/c2ccc(C)s2)c(C)c1 returned MARV entry inh 26%, Shiga toxin inh 53, LASV entry inh 13%, CHX counter 40* and Pf growth 96h 5%.
Screening N#C/C(=C/c1ccc(O)c(O)c1)C(N)=S returned MARV entry inh 23% and LASV entry inh -19%.
Screening C/C(=N\NC(=O)C1COc2ccccc2O1)c1ccccn1 (configuration not stated) returned MARV entry inh inconclusive, Shiga toxin inh 24, LASV entry inh 11µM*, CHX counter 16*, Pf growth 96h 2.6µM* and Pf growth 48h 2.6µM*.
